Inconclusive results are not listed. A call without a number means that no potency is given here. Activity calls are given as the source filed them. The call rests on the fitted dose curve; in most records, active means well fitted curve in the direction sought with a large enough effect; inconclusive means small, poorly fitted or top-dose-only effect, or another doubt; inactive means no such curve, though single readings can be large; an effect the other way counts as inactive or inconclusive.
Columns and labels:
[1] = qHTS assay to identify small molecule inhibitors of chordoma cells - UCH-1 (AID 1259355); further: nearly all actives have a fitted effect of over 55% in size
Summary of the method: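 Screening used approved and investigational drugs in 15-point titration against 800 seeded cells per well. A fixed combination of auranofin with camptothecin, doxorubicin, rubitecan and topotecan followed compound addition, and growth was scored by CellTiter-Glo after 48hr.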

[2] = qHTS assay to identify small molecule inhibitors of chordoma cells - UCH-2 (AID 1259356); further: series mostly up to about 46 µM
[3] = P-glycoprotein substrates identified in KB-3-1 adenocarcinoma cell line, qHTS therapeutic library screen (AID 1346986); settings: KB-3-1 parental cells viability, CellTiter-Glo, 72 h; further: nearly all actives have a fitted effect of over 60% in size
Summary of the method: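 Viability by CellTiter-Glo after 72 h compound exposure at 37 degree C, 5% CO2. Cytotoxic call: curve class -1.1 to -2.4, maximum response >50%, AC50 < 10 uM, compared across KB-3-1 and P-gp-overexpressing KB-8-5-11.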

[4] = P-glycoprotein substrates identified in KB-8-5-11 adenocarcinoma cell line, qHTS therapeutic library screen (AID 1346987); settings: outcome: dose series up to 44.5 µM unless noted; further: nearly all actives have a fitted effect of over 65% in size
Summary of the method: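 In this qHTS, P-gp-rich KB-8-5-11 cells received library compounds across a concentration range. Viability was quantified by luminescence after 72 h at 37 degree C.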

Compound	Potency [1]	Potency [2]	outcome [3]	outcome [4]	Potency [4]
CC(C)=CCC/C(C)=C/CC/C(C)=C/CC/C(C)=C/CC1=C(C)C(=O)c2ccccc2C1=O	inactive	inactive			
O=C(O)CCC/C=C\C[C@@H]1[C@@H](/C=C/[C@@H](O)COc2cccc(C(F)(F)F)c2)[C@H](O)C[C@@H]1O	inactive	inactive			
CN[C@@H]1[C@H](O[C@H]2[C@H](O[C@H]3[C@H](O)[C@@H](O)[C@H](N=C(N)N)[C@@H](O)[C@@H]3N=C(N)N)O[C@@H](C)[C@]2(O)C=O)O[C@@H](CO)[C@H](O)[C@H]1O	inactive	inactive	inactive	inactive [setting not given]	
OC[C@H]1O[C@@H]2O[C@H]3[C@H](O)[C@@H](O)[C@@H](O[C@H]4[C@H](O)[C@@H](O)[C@@H](O[C@H]5[C@H](O)[C@@H](O)[C@@H](O[C@H]6[C@H](O)[C@@H](O)[C@@H](O[C@H]7[C@H](O)[C@@H](O)[C@@H](O[C@H]1[C@H](O)[C@H]2O)O[C@@H]7CO)O[C@@H]6CO)O[C@@H]5CO)O[C@@H]4CO)O[C@@H]3CO	inactive	inactive			
CC12CCC(C1)C(C)(C)C2=O (centres undefined)	inactive	inactive			inactive
O=C(O)Cc1nn(Cc2ccc(Br)cc2F)c(=O)c2ccccc12	inactive	inactive			inactive
CC(CC=O)CCCC(C)(C)O (centres undefined)	inactive	inactive			
CC(C)(C)C(=O)OCC(=O)[C@H]1CC[C@H]2[C@@H]3CCC4=CC(=O)CC[C@]4(C)[C@H]3CC[C@]12C	inactive	inactive			inactive
CCOC(C)OCC	inactive	inactive			inactive

— PubChem BioAssay (NCATS)
